Test results from PubChem BioAssay (NCATS).
Records with an inconclusive call do not appear. Active and inactive are the calls of the source. Unless noted, calls come from the whole dose curve; as a rule, active = well fitted curve in either direction with a large enough effect (not every such curve was filed as active); inconclusive = small, poorly fitted or top-dose-only effect, or another doubt; inactive = flat fitted curve, though single readings scatter.

Tests used:
[1] = molecular target: Lysosomal acid glucosylceramidase (Homo sapiens) (UniProt P04062); assay: Glucocerebrosidase-p2 (AID 348; in the data active = potency below about 10 µM; note: potency is the fitted concentration of half-maximal effect); conditions: purified GBA, blue fluorogenic substrate, 40 min
Sequence of Lysosomal acid glucosylceramidase (Homo sapiens) (P04062 whole entry, looked up): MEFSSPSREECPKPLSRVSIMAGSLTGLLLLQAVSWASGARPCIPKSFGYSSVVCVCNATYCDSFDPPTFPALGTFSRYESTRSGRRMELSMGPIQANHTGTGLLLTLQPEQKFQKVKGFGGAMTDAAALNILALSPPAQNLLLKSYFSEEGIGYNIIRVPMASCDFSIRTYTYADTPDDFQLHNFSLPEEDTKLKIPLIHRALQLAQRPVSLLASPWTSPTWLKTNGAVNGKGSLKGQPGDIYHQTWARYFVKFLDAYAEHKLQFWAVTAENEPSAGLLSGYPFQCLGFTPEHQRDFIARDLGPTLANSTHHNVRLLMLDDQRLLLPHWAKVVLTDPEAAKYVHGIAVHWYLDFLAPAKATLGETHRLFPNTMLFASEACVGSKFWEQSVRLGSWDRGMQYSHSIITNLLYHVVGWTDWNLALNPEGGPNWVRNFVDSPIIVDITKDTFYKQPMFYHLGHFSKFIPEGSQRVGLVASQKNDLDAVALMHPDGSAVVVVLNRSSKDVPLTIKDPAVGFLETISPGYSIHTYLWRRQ
How it was run: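 Normal human glucocerebrosidase (0.2 nM) with blue fluorogenic substrate (80 uM final) in citrate/phosphate pH 5.9 with 10mM sodium taurocholate, 0.01% tween-20; 40 min RT, NaOH/glycine stop; fluorescence Ex 365/Em 440; AC50 from a titration from 0.6 nM upwards.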

[2] = AP1 Signaling Pathway (AID 357); conditions: ME-180 AP-1-bla reporter, EGF-induced, beta-lactamase ratio, 5 h; at 7.69 µM (top of the series) unless noted;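 note: ME-180 reporter cells stimulated with EGF at its EC50 level; % is set by controls: 0 for no effect and ±100 for the full control effect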
How it was run: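 Beta-lactamase reporter under AP-1 response element, ME-180 background. Stimulus: EC50 EGF. Compound exposure 5 h, 37 °C. Detection: CCF4, 2.5 h RT, 460/530 nm. Values: AC50 from titration.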

[3] = molecular target: Cytochrome P450 1A2 (Homo sapiens) (UniProt P05177); assay: p450-cyp1a2 (AID 410; calls by dose curve; note: potency is the fitted concentration of half-maximal effect;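 for activity change, negative = inhibition: -100% = full effect of reference inhibitor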); conditions: recombinant CYP1A2, luciferin-ME demethylation, luminescence; series mostly up to 11.4 µM
Sequence of Cytochrome P450 1A2 (Homo sapiens) (P05177 whole entry, looked up): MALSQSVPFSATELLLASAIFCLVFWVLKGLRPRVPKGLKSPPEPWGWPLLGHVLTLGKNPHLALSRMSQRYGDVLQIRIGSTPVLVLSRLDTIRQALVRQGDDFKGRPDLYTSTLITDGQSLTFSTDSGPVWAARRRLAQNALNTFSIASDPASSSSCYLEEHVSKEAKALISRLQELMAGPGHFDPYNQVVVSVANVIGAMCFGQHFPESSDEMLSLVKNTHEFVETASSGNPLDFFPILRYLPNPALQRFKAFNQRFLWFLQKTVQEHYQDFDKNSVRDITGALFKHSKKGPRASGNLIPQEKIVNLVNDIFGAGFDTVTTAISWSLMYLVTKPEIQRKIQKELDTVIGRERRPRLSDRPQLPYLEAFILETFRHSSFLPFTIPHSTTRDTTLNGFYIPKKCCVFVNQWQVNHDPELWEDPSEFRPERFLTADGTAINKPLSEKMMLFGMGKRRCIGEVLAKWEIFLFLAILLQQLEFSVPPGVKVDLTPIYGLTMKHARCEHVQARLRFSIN
How it was run: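 O-Demethylation of luciferin 6' methyl ether by human CYP1A2 is monitored as luciferase luminescence. Substrate sits at Km (100uM); enzyme is 20nM. Values are scaled to 57 uM furafylline as maximal inhibition.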

[4] = NFAT Signaling Pathway (AID 444); conditions: Jurkat NFAT-bla M1, carbachol, beta-lactamase ratio, 5 h; at 7.69 µM (top of the series) unless noted;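 note: carbachol stimulus at about its EC50 of 1 µM final; % is set by controls: 0 for no effect and ±100 for the full control effect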
How it was run: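 Read-out: CCF4 FRET ratio (460 nm/530 nm) after 1 h RT dye loading, used for %activity and AC50 from titration series. Cells: Jurkat NFAT-β-lactamase/M1 line, treated with compound plus 1 uM carbachol for 5 h, 37 °C.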

[5] = Stat Signaling Pathway (AID 446); conditions: ME-180 SIE beta-lactamase reporter, IL-6 stimulated, 5 h; at 7.69 µM (top of the series) unless noted;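 note: ME-180 cervical cancer cells given 40 pM IL-6 alongside compound; SIE-controlled beta-lactamase reporter measured as 460/530 nm FRET emission ratio; % is set by controls: 0 for no effect and ±100 for the full control effect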
How it was run: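 Overnight-plated ME-180 cells bearing a STAT Inducible Element beta-lactamase reporter; 5 h co-exposure to compound and 40 pM IL-6; values normalized to 300 pM IL-6 and 125 nM JAK inhibitor controls.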

[6] = molecular target: Glucocorticoid receptor (Homo sapiens) (UniProt P04150); assay: GR-GFP Redistribution (AID 450;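 active = compounds whose dose series gives a full or clear partial fitted curve of increased nuclear translocation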; note: potency is the fitted concentration of half-maximal effect); conditions: U2OS GR-GFP nuclear translocation, laser cytometry, 2 h
Sequence of Glucocorticoid receptor (Homo sapiens) (P04150 whole entry, looked up, the tested form may be a part): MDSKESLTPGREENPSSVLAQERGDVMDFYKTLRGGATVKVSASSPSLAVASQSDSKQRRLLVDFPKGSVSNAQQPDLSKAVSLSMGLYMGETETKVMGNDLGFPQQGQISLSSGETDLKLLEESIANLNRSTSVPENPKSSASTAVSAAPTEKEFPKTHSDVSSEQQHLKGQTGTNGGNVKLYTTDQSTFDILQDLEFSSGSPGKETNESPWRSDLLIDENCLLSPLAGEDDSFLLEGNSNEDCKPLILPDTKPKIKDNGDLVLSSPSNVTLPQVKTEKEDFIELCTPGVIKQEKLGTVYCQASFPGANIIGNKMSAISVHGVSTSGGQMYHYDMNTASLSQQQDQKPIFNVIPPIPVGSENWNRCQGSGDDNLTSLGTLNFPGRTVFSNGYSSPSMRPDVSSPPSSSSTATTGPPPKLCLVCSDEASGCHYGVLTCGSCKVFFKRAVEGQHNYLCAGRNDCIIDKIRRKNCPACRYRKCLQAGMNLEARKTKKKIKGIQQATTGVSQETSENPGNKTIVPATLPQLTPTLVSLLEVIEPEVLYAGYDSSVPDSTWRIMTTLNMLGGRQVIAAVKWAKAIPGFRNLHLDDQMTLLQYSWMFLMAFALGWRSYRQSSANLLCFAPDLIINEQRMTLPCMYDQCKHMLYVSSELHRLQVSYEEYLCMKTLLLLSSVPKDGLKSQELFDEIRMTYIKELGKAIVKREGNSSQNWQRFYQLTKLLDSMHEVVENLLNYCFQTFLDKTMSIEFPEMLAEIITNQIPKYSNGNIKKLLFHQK

[7] = molecular target: Glucocorticoid receptor (Homo sapiens) (UniProt P04150); assay: GR-EFC Redistribution (AID 451; calls by dose curve; note: potency is the fitted concentration of half-maximal effect); conditions: CHO-K1 GR-EFC translocation, beta-gal luminescence, 2 h
How it was run: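 Translocation of GR-ED fusion to nuclear EA restores b-gal, read by luminescence after 1 h room-temperature detection. Engineered CHO-K1 biosensor cells, 1,000/well, exposed 2 h at 37 C to titrations up to 46 uM final.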

[8] = molecular target: Mitogen-activated protein kinase 10 (Mus musculus) (UniProt Q61831); assay: JNK3 AlphaScreen Assay (AID 530); conditions: JNK3 lysate, c-Jun phosphorylation; series mostly up to 57.1 µM;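 note: kinase came from lysate of stimulated human HepG2 cells; signal reports phosphorylation of biotinylated GST-cJun 1-79 at Ser73 with 10 µM ATP; % is set by controls: 0 for no effect and ±100 for the full control effect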
How it was run: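 qHTS titrations with 15 min compound pre-incubation before adding ATP (10 uM final). Read-out: AlphaScreen of Ser73-phosphorylated biotin-GST-cJun using HepG2 lysate JNK3 activated by IL-1β and TNFα.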

[9] = molecular target: 3',5'-cyclic-AMP phosphodiesterase 4B (Homo sapiens) (UniProt Q07343); assay: qHTS Assay for Inhibitors of PDE-IV (AID 607; active = well fitted activation curve with a large enough effect in the main read-out, with a control signal flat, not every such curve was filed as active; note: % of control where 0% means no effect); conditions: HEK293 ACTOne CNG channel cells, membrane potential fluorescence; series mostly up to 22.9 µM
Sequence of 3',5'-cyclic-AMP phosphodiesterase 4B (Homo sapiens) (Q07343 whole entry, looked up): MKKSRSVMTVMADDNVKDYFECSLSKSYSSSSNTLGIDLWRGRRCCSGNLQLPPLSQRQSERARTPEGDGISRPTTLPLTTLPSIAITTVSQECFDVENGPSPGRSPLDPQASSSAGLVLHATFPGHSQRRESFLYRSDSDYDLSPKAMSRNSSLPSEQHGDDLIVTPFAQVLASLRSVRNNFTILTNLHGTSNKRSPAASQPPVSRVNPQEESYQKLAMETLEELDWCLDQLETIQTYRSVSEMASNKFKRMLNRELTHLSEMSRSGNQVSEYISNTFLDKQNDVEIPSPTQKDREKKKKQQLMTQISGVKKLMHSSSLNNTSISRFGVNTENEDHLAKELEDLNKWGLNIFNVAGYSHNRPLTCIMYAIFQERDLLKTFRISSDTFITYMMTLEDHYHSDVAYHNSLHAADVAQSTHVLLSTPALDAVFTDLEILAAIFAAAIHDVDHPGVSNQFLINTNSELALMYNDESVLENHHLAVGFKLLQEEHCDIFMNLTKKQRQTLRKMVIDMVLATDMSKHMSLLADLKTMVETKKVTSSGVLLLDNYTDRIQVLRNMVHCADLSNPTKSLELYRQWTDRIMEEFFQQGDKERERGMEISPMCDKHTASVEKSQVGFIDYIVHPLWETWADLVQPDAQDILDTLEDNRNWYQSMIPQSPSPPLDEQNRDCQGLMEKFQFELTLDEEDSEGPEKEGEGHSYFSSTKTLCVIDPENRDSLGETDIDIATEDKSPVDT
How it was run: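 Live HEK293 cells with a modified cyclic nucleotide-gated (CNG) channel report intracellular cAMP via membrane-potential dye fluorescence (ex 535/em 590 nm). Endogenous PDE-IV was targeted. Compounds were tested at up to 22.9 uM final; RO 20-1724 100 uM served as control.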

[10] = molecular target: Cytochrome P450 3A4 (Homo sapiens) (UniProt P08684); assay: qHTS Assay for Activators of Cytochrome P450 3A4 (AID 885; active = well fitted curve in the direction sought with a large enough effect; an effect the other way counts as inactive or inconclusive; note: nearly all actives have a fitted effect of over 65% in size); conditions: recombinant CYP3A4, Luciferin-PPXE luminescence, 60 min; series mostly up to 57.1 µM
Sequence of Cytochrome P450 3A4 (Homo sapiens) (P08684 whole entry, looked up): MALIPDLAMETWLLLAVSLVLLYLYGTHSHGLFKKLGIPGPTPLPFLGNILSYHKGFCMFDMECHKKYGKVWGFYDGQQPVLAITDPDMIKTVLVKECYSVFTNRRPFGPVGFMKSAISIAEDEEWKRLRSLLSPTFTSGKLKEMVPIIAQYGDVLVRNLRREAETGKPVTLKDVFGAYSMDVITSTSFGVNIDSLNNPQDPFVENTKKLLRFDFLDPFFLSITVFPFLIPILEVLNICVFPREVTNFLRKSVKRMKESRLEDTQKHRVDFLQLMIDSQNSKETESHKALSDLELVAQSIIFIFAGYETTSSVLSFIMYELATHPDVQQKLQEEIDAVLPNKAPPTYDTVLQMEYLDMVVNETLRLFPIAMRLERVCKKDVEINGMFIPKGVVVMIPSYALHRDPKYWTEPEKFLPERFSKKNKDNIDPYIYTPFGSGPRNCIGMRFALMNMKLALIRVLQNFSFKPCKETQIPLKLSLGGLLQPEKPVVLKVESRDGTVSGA
How it was run: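 Using 20nM recombinant human CYP3A4 in potassium phosphate (200mM), substrate Luciferin-PPXE at 25uM, luminescent luciferin detection followed a 60-min RT NADPH reaction; data scaled to 57 uM ketoconazole.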

[11] = molecular target: Cytochrome P450 2D6 (Homo sapiens) (UniProt P10635); assay: qHTS Assay for Inhibitors and Substrates of Cytochrome P450 2D6 (AID 891; active = well fitted curve in the direction sought with a large enough effect; an effect the other way counts as inactive or inconclusive; note: nearly all actives have a fitted effect of over 60% in size; note: potency is the fitted concentration of half-maximal effect); conditions: recombinant CYP2D6, luciferin-ME EGE luminescence; series mostly up to 11.4 µM
Sequence of Cytochrome P450 2D6 (Homo sapiens) (P10635 whole entry, looked up): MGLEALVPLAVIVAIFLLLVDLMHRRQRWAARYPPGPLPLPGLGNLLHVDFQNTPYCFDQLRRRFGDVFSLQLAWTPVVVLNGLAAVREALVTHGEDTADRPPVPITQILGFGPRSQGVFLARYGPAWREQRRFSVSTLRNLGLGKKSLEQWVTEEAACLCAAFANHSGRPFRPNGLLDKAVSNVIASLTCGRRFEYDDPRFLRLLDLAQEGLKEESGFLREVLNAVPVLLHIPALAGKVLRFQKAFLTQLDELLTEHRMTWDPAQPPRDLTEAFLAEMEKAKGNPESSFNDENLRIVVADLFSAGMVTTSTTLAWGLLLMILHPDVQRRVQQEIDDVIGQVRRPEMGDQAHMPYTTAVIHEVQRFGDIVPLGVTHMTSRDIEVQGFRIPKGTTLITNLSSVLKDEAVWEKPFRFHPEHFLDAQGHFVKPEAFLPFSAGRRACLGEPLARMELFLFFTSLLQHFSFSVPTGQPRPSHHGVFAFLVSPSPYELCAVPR
How it was run: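 Luminescent read-out of luciferin formed by 5 nM human CYP2D6 demethylating 30 uM Luciferin-ME EGE (Km level) over 60 min at room temperature after NADPH regeneration addition. Data normalized to full inhibition by 1.43 uM quinidine.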

[12] = molecular target: Cytochrome P450 2C19 (Homo sapiens) (UniProt P33261); assay: qHTS Assay for Inhibitors and Substrates of Cytochrome P450 2C19 (AID 899; active = well fitted curve in the direction sought with a large enough effect; an effect the other way counts as inactive or inconclusive; note: nearly all actives have a fitted effect of over 60% in size; note: potency is the fitted concentration of half-maximal effect); conditions: recombinant CYP2C19, luciferin-H EGE luminescence; series mostly up to 11.4 µM
Sequence of Cytochrome P450 2C19 (Homo sapiens) (P33261 whole entry, looked up): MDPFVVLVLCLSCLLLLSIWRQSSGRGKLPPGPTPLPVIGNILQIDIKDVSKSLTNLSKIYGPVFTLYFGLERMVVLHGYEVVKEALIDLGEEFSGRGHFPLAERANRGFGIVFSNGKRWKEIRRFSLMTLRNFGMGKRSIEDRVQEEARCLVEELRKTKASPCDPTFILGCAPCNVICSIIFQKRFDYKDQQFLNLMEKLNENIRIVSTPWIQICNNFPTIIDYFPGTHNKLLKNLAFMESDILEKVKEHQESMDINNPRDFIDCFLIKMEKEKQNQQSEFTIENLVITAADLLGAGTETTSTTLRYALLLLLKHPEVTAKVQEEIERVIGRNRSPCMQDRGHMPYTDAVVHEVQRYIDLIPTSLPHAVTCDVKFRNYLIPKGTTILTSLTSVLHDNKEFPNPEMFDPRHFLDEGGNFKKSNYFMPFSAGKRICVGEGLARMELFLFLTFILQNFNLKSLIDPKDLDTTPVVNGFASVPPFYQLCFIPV
How it was run: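 Luminescence readout of luciferin formed from 10uM Luciferin-H EGE (KM level) by 5 nM CYP2C19 in 50mM KPO4. 60 min NADPH-driven reaction at 37C after 10 min compound preincubation; data scaled to 57uM ketoconazole inhibition.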

[13] = qHTS Assay for Identification of Small Molecule Agonists for Hypoxia Response Element Signaling Pathway (AID 914; active = well fitted activation curve with a large enough effect in the signal ratio, with a control signal flat, not every such curve was filed as active; the % refers to the signal ratio; note: % of control where 0% means no effect); conditions: ME-180 (cervical carcinoma) HRE-bla reporter, beta-lactamase ratio, CoCl2, 17 h; active compounds read high
How it was run: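 Read-out: CCF4 FRET ratio of 460nm to 530nm emission (excitation 405nm) after 2.5 hours at room temperature, taken from HRE-bla ME-180 cells that had been exposed to compound and EC50 CoCl2 for 17 hours.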

[14] = molecular target: Cytochrome P450 2C9 (Homo sapiens) (UniProt P11712); assay: qHTS Assay for Inhibitors and Substrates of Cytochrome P450 2C9 (AID 883; active = well fitted curve in the direction sought with a large enough effect; an effect the other way counts as inactive or inconclusive; note: potency is the fitted concentration of half-maximal effect; nearly all actives have a fitted effect of over 60% in size); conditions: recombinant CYP2C9, luciferin-H luminescence, 60 min; series mostly up to 57.1 µM
Sequence of Cytochrome P450 2C9 (Homo sapiens) (P11712 whole entry, looked up): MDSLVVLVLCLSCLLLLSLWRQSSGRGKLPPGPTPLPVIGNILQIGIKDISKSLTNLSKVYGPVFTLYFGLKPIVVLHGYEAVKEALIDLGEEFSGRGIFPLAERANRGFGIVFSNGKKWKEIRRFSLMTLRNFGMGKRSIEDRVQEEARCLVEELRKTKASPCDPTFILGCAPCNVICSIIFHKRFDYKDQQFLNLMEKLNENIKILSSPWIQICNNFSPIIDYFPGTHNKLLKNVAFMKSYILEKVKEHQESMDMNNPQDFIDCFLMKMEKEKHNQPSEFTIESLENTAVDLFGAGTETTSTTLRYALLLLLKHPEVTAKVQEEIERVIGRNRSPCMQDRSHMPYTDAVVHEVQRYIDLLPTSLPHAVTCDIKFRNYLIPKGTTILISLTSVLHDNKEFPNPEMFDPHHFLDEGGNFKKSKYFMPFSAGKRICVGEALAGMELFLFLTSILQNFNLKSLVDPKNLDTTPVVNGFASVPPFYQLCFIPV
How it was run: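 Luminescent read-out of deoxyluciferin hydroxylation, normalized to 57uM sulphaphenazole (AC100). Reaction: 10nM enzyme, 100uM Luciferin-H (equal to KM), 25mM KPO4, 10 min compound preincubation, then 60 min with NADPH regeneration, both at 37C.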

Oc1ccc(CCNCc2cc3c(cc2Br)OCO3)cc1
active: Potency [3] 1 µM | Potency [11] 0.316 µM | Potency [12] 5.01 µM
inactive: Potency [1] > 11.4 µM | activity change, negative = inhibition [2] -4.32% | activity change, negative = inhibition [4] -17% | activity, negative = inhibition [5] 9.31% | Potency [6] > 46 µM | Potency [7] > 9.22 µM | activity change, negative = inhibition [8] 0.159% [at 11.4 µM] | outcome [9] | activity change, positive = activation [10] -36.4% [at 11.4 µM] | activation [13] -17.8%

CC(=O)OC1=CC2=CC[C@H]3[C@H]4CCC(=O)[C@@]4(C)CC(=O)[C@]3(S)[C@]2(C)CC1
inactive: Potency [1] > 11.4 µM | activity change, negative = inhibition [2] -0.915% | activity change, negative = inhibition [3] -9.4% [at 2.29 µM] | activity change, negative = inhibition [4] 2.48% | activity, negative = inhibition [5] -7.63% | Potency [6] > 46 µM | Potency [7] > 9.22 µM | activity change, negative = inhibition [8] -3.16% [at 11.4 µM] | outcome [9] | activation [13] -4.78%

C[C@]12CC[C@@H]3[C@H](CCC4=CC(=O)CC[C@]43C)[C@]1(O)CC[C@@]2(O)C(=O)CO
inactive: Potency [1] > 11.4 µM | activity change, negative = inhibition [2] -0.316% | activity change, negative = inhibition [3] 4.8% [at 2.29 µM] | activity change, negative = inhibition [4] 5.17% | activity, negative = inhibition [5] -1.84% | Potency [7] > 9.22 µM | activity change, negative = inhibition [8] 4.11% [at 11.4 µM] | activation [13] 7.15%
active: Potency [6] 0.822 µM

CCC1(CCSC(=N)N)C(=O)NC(=O)NC1=O
inactive: Potency [1] > 11.4 µM | activity change, negative = inhibition [2] 6.2% | activity change, negative = inhibition [3] -10.9% [at 2.29 µM] | activity change, negative = inhibition [4] 1.26% | activity, negative = inhibition [5] -4.63% | Potency [6] > 46 µM | activity change, negative = inhibition [8] 3.03% [at 11.4 µM] | outcome [9]

CN(C)CCCc1cccnc1
inactive: Potency [1] > 11.4 µM | activity change, negative = inhibition [2] 3.48% | activity change, negative = inhibition [3] -10.2% [at 2.29 µM] | activity change, negative = inhibition [4] 16.7% | activity, negative = inhibition [5] -4.3% | Potency [6] > 46 µM | Potency [7] > 9.22 µM | outcome [9]

NC[C@@H](Cc1ccccc1)P(=O)(O)O
inactive: Potency [1] > 11.4 µM | activity change, negative = inhibition [2] 11.5% | Potency [3] | activity change, negative = inhibition [4] 4.85% | activity, negative = inhibition [5] 2.4% | Potency [6] > 46 µM | Potency [7] > 9.22 µM | outcome [9]

O=C(O)Cc1ccc([N+](=O)[O-])cc1[N+](=O)[O-]
inactive: Potency [1] > 11.4 µM | activity change, negative = inhibition [2] -0.903% | activity change, negative = inhibition [4] -1.68% | activity, negative = inhibition [5] 5.17% | Potency [6] > 46 µM | activity change, negative = inhibition [8] 4.4% [at 11.4 µM]
active: Potency [3] 3.98 µM

N[C@H](Cc1ccccc1)c1nn[nH]n1
active: Potency [3] 10 µM
inactive: Potency [1] > 11.4 µM | activity change, negative = inhibition [2] 11.1% | activity change, negative = inhibition [4] 1.74% | activity, negative = inhibition [5] -5.07% | Potency [6] > 46 µM | activity change, negative = inhibition [8] 5.89% [at 11.4 µM] | outcome [9]

N[C@H](Cc1ccc2oc3cc(=O)c4ccccc4c-3nc2c1)C(=O)O
inactive: Potency [1] > 11.4 µM | activity change, negative = inhibition [2] 25.4% | activity change, negative = inhibition [4] -17.2% | activity, negative = inhibition [5] 7.75% | Potency [6] > 46 µM | activity change, negative = inhibition [8] 0.331% [at 11.4 µM] | outcome [9] | activity change, positive = activation [10] -32.5% [at 11.4 µM]
active: Potency [3] 1.26 µM

C[C@]1(O)CC[C@H]2[C@@H]3[C@@H](O)CC4=CC(=O)CC[C@@]4(C)[C@H]3CC[C@]21C
inactive: Potency [1] > 11.4 µM | activity change, negative = inhibition [2] 1.55% | activity change, negative = inhibition [3] 1.4% [at 2.29 µM] | activity change, negative = inhibition [4] 6.38% | activity, negative = inhibition [5] -1.92% | Potency [6] > 46 µM | Potency [7] > 9.22 µM | outcome [9]

Nc1nc(N)c(N=Nc2ccc([As](=O)(O)O)c(O)c2)c(N)n1
inactive: Potency [1] > 11.4 µM | activity change, negative = inhibition [2] 1.26% | activity change, negative = inhibition [4] -7.71% | activity, negative = inhibition [5] -1.21% | Potency [6] > 46 µM | activity change, negative = inhibition [8] 1.64% [at 11.4 µM] | outcome [9]
active: Potency [3] 6.31 µM

C[C@H](Br)CN(C[C@H](C)Br)c1ccc2c(c1)Cc1ccccc1-2
active: Potency [3] 3.16 µM | Potency [14] 3.16 µM | Potency [12] 2.51 µM
inactive: Potency [1] > 11.4 µM | activity change, negative = inhibition [2] -9.29% | activity change, negative = inhibition [4] 8.25% | activity, negative = inhibition [5] -7.03% | Potency [6] > 46 µM | Potency [7] > 9.22 µM | activity change, negative = inhibition [8] -8.45% [at 11.4 µM] | outcome [9] | activity change, positive = activation [10] -34.7% [at 11.4 µM] | Potency [11]

O=C(O)c1cc(N=Nc2ccc([As](=O)(O)O)cc2)ccc1O
inactive: Potency [1] > 11.4 µM | activity change, negative = inhibition [2] 6.37% | Potency [3] | activity change, negative = inhibition [4] 6.3% | activity, negative = inhibition [5] -0.258% | Potency [6] > 46 µM | Potency [7] > 9.22 µM | activity change, negative = inhibition [8] 2.47% [at 11.4 µM] | outcome [9] | Potency [11] | Potency [12]
